# Laboratory results: the supplement of paper PMC6555819
# What was measured:
# Assay in all cases: PBM binding z-score (relative to random genomic background probes); higher = stronger binding; sequences stand for … in GC…GCGATTGACAGCGTAGAATGAAGG
# [1] = system: FXR:RXRa (NR concentration 270 nM, RXRa partner concentration 90 nM)
# Summary of the method: (§1)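 Ligand-free nuclear receptor dimers were applied to custom Agilent 4×180K protein-binding microarrays whose double-stranded probes carried direct-repeat seeds, single-nucleotide variants, half-site ablations and random human genomic background sequences in 34-nt variable regions. Incubation lasted 1 h. Binding z-scores were computed against the random background probes from regression-normalized fluorescence.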
# [2] = system: LXRa homodimer (NR concentration 270 nM)
# Summary of the method: as §1
# [3] = system: LXRb homodimer (NR concentration 270 nM)
# Summary of the method: as §1
# [4] = system: PPARa:RXRa (NR concentration 270 nM, RXRa partner concentration 90 nM)
# Summary of the method: as §1
# [5] = system: PPARg:RXRa (NR concentration 180 nM, RXRa partner concentration 90 nM)
# Summary of the method: as §1
# [6] = system: PPARg:RXRa 270nM:90nM, anti-RXR (NR concentration 270 nM, RXRa partner concentration 90 nM)
# Summary of the method: as §1
# [7] = system: PPARg:RXRa 30nM:10nM, anti-RXR (NR concentration 30 nM, RXRa partner concentration 10 nM)
# Summary of the method: as §1
# [8] = system: PPARg:RXRa 90nM:30nM, anti-RXR (NR concentration 90 nM, RXRa partner concentration 30 nM)
# Summary of the method: as §1
# [9] = system: PPARg:RXRa DBDmut IVT, anti-RXR (DBD mutation: RXRa K156A/R161A, NR concentration 270 nM, RXRa partner concentration 90 nM)
# Summary of the method: as §1
Sequence,PBM binding z-score [1],PBM binding z-score [2],PBM binding z-score [3],PBM binding z-score [4],PBM binding z-score [5],PBM binding z-score [6],PBM binding z-score [7],PBM binding z-score [8],PBM binding z-score [9]
TCTCGGAGGAAACGAAAGGTCAGAGCTCGACATC,1.86,2.91,-0.0498,3.66,1.74,3.9,2.92,3.77,1.21
TATTCAGGGTCAAAGGCCAGAGTACGAATGTCGA,7.57,5.36,5.04,–,8.53,7.7,6.15,7.42,2.47
TCTAGTTGGTCTAAGGTCACACACTCGAAATGCG,4.14,2.63,1.6,–,5.15,6.51,5.71,6.57,2.2
CCTACTGGGCCAAAAAGGTCATTGATGCCGATAA,3.46,3.19,-0.142,–,3.35,3.98,1.41,3.38,3.88
ACTCGGATGACAAAGGTCAGAGCTACGCCAGTGA,3.55,1.58,0.503,–,4.68,5.37,3.76,5.58,0.169
ACTAGTTGGTCAGCTGAGGTCACACCCAATTCGG,2.83,2.07,0.443,–,1.54,2.06,0.239,1.19,1.35
ATATGTAGGTTACATCCGGGTCATCCAGGCTATG,1.91,1.67,0.838,–,6.12,5.21,2.47,4.55,7.32
TACCCTAGGTCATTGGGCCAGTATAGTACGCATC,4.66,8.18,3.83,–,4.27,4.04,1.23,2.96,3.2
TTGCCTAGGTCATTGGGCCAGTATAGTACGCATC,4.6,0.781,0.088,–,3.36,3.63,1,2.47,2.65
ATATGTAGGTTAACTGGGGTCATTCAGACTAGGC,5.59,5.57,1.43,–,7.58,6.61,4.49,6.42,7.59
TCTTGTAGATCGATAGAGGTTAAGAAAGTGCGCT,0.392,-0.317,-0.0814,–,-0.159,1.66,2.48,1.93,0.891
CCTAGTTGGTCAAGGTCACACCCGCTATAGGTAC,3.45,2.19,1.02,–,2.92,3.27,1.13,2.4,2.17
CACACTAGGTCACAGAGGTCAAAGTCCGTGCGTA,7.16,8.63,2.87,–,9.53,7.9,5.64,7.43,7.79
CAAACTAGGTCAAAAGGTCAAAGTCCGCTTCCCG,7.44,6.17,2.63,–,10.2,8.73,7.62,9.1,8.5
CTCGAAAGGTCGTGCTCAGATGAGTATACCAAAC,5.4,0.0537,0.486,–,2.71,3.42,0.769,2.09,0.422
TAGCCTAGGTCGTTCAGGGGCCAGTATAGAAAGC,0.616,-0.424,0.206,–,-0.0601,0.17,-0.575,-0.218,-0.258
CCTACTGGGCCAAAGGTGATTGATTCCAATGCTC,-0.0621,-0.216,-0.106,–,8.87,7.96,7.6,8.66,5.69
CAAACTAGTTCAAGAGGTCAAAGTCCGCTTCCCG,5.96,8.11,2.39,–,3.84,5.47,2.85,4.8,2.43
AGTCAAAGTTCAGGACGACGTAACGTAAAGCACG,3.58,0.954,-0.163,–,4.42,4.5,1.87,4,-0.52
AATACAAGGTCATCGTAGGCCAGAGTACGCACAG,7.64,6.1,3.33,–,6.55,5.94,2.73,5.04,3.93
ACTTACGGGTCTACGAGGTTATAGCACGCGTATA,0.283,0.149,0.121,–,0.708,0.426,0.256,0.0516,-0.0713
CGTCAAAGTTCAACTGAGGTAACGTAAAGCACGC,7.32,5.02,2,–,5.04,5.58,2.33,4.11,0.26
CCTTACGGGTCACTGACAGGTTATAGCGTTTGGA,5.14,0.362,0.00055,–,4.5,4.32,1.5,2.78,2.91
CCTACTGGGCCGTTCAGAGGTCATTGATCATATG,2.45,5.59,0.189,–,1.33,2.48,0.658,1.67,1.34
TCTCGGAGGACACAAAGGTCAGAGCTTTCCAGAG,3.05,2.17,-0.2,–,3.27,4.43,3.16,4.07,1.57
TCTGCTAGGTCAACGTTGGTCAGCTAATCTGCTA,3.38,-0.139,0.362,–,2.49,3.4,1.9,2.71,3.92
TGTCAATGTTCAAAGGTAACGTAAGTATCCACAC,0.202,-0.216,0.283,–,2.34,3.47,1.61,3.32,-0.214
CGTCCAAGGTCATTGGAGGTCAGTGAAGACAGAT,7.92,6.77,1.93,–,5.48,5.76,2.48,4.57,3.6
ACTTACGGCTCAACGAGGTTATAGCACGCGTATA,0.333,0.28,0.162,–,0.821,-0.0206,-0.186,-0.0465,-0.0346
